Test results as given in the supplement of paper PMC10646978.
± gives the standard deviation.

Assays:
Conditions in all cases: modulator concentration 10 µM
[1] = system: RAW-Dual (murine macrophage reporter line); assay: NF-kB reporter (SEAP) activity fold change vs agonist alone; higher = enhanced NF-kB activity
Outline: (§1)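 RAW-Dual murine macrophage reporter cells were plated at 50 000 per well in 384-well plates, pin-transferred compound to 10 μM final, and pre-incubated for 1 hour at 37 °C before a PRR agonist was added and the cells incubated overnight. NF-κB activity was read from supernatant SEAP with QUANTI-Blue at 620 nm absorbance, and IRF activity from Lucia luciferase with QUANTI-Luc by luminescence. Each signal was expressed as fold change by dividing by the mean agonist-only control on the same plate. Two replicate plates were averaged, with errors obtained by propagation.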

[2] = system: RAW-Dual (murine macrophage reporter line); assay: IRF reporter (Lucia luciferase) activity fold change vs agonist alone; higher = enhanced IRF activity
Outline: as §1

[3] = system: RAW-Dual (murine macrophage reporter line); assay: viability score (confluency relative to resting cells, overnight) (fraction); higher = more viable, active = viable (0.7 or more)
Outline: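 RAW-Dual macrophages in 384-well plates were treated overnight with compound at 10 μM final. IncuCyte imaging recorded confluency, and IncuCyte software built two confluency masks across every imaged well. The viability score expresses confluency relative to resting cells and was judged against a cutoff, which a compound met only if both masks exceeded 70% of resting cells.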

[4] = agonist: CpG ODN 1826 0.5 ug/mL

| SMILES | NF-kB reporter [1, 4] | NF-kB reporter ([1]; agonist: LPS 0.1 ug/mL) | NF-kB reporter ([1]; agonist: MPLA […]) | IRF reporter ([2]; agonist: 3'3'-cGAMP 10 ug/mL) | IRF reporter ([2]; agonist: LPS 0.1 ug/mL) | IRF reporter ([2]; agonist: MPLA […]) | viability score [3] |
| --- | --- | --- | --- | --- | --- | --- | --- |
| OC(C(=NN=C(c1ccccc1)C(O)c1ccccc1)c1ccccc1)c1ccccc1 (centres undefined) | 0.662 ± 0.072 | 1.14 ± 0.072 | 1.03 ± 0.063 | 1.14 ± 0.038 | 1.48 ± 0.11 | 1.45 ± 0.19 | 0.974 (active) |
| CC(=O)N1CCC(C(=O)N2CCOCC2CN(C)C)CC1.O=CO (centres undefined) | 0.979 ± 0.11 | 1.08 ± 0.17 | 0.924 ± 0.064 | 0.992 ± 0.08 | 1.13 ± 0.089 | 1.06 ± 0.082 | 0.992 (active) |
| COc1ccc(CNC2CCCc3ccccc32)cc1OC (centres undefined) | 0.648 ± 0.24 | 1.1 ± 0.09 | 0.981 ± 0.11 | 0.713 ± 0.026 | 1.12 ± 0.14 | 1.5 ± 0.29 | 0.508 (inactive) |
| CS(=O)(=O)N(CC(=O)NCCSCc1cccc(Cl)c1)c1ccc(F)cc1 | 0.742 ± 0.059 | 1.06 ± 0.059 | 0.857 ± 0.07 | 1.2 ± 0.03 | 1.13 ± 0.1 | 0.867 ± 0.26 | 1.01 (active) |
| CCCOCCOC(=O)C1=C(C)NC2=C(C(=O)CCC2)C1c1ccc(F)c(F)c1 (centres undefined) | 0.971 ± 0.081 | 1.07 ± 0.1 | 0.851 ± 0.07 | 1.09 ± 0.042 | 1.41 ± 0.1 | 1.2 ± 0.12 | 1.01 (active) |
| COc1cc(C=NNc2ccc(C(=O)O)cc2)cc(Br)c1O | 1.16 ± 0.13 | 0.97 ± 0.062 | 1.09 ± 0.1 | 0.198 ± 0.006 | 0.241 ± 0.061 | 0.223 ± 0.035 | 1 (active) |
| Cc1cc(CCNC(=O)c2cc3ccccc3s2)nn1C | 1.2 ± 0.12 | 1.07 ± 0.082 | 0.991 ± 0.064 | 0.82 ± 0.032 | 1.03 ± 0.06 | 0.993 ± 0.16 | 0.997 (active) |
| CCOc1nc2cccc(C(=O)O)c2n1Cc1ccc(-c2ccccc2-c2nn[nH]n2)cc1 | 1.09 ± 0.15 | 1.17 ± 0.38 | 0.976 ± 0.054 | 0.907 ± 0.069 | 1.26 ± 0.31 | 0.98 ± 0.13 | 1.01 (active) |
| Cc1ccn2c(-c3csc(NCc4ccccc4)n3)c(C)nc2c1 | 0.787 ± 0.061 | 1.03 ± 0.048 | 1.19 ± 0.15 | 0.442 ± 0.05 | 1.38 ± 0.082 | 1.46 ± 0.12 | 1.01 (active) |
| c1ccc2nc3c(cc(N4CCOCC4)c4ccccc43)nc2c1 | 0.92 ± 0.078 | 1.04 ± 0.062 | 0.969 ± 0.14 | 0.924 ± 0.023 | 1.34 ± 0.2 | 1.08 ± 0.2 | 1.01 (active) |
| c1ccc(CCn2c3ccccc3c3nnc(SCCN4CCCCC4)nc32)cc1 | 0.232 ± 0.018 | 1.05 ± 0.061 | 1.02 ± 0.061 | 0.81 ± 0.075 | 1.57 ± 0.17 | 1.57 ± 0.11 | 1.01 (active) |
| CCN1CCN(c2nc3c(c(=O)[nH]c(=O)n3C)n2CC(O)COc2cc(C)ccc2C(C)C)CC1 (centres undefined) | 1.18 ± 0.067 | 1.08 ± 0.086 | 1.2 ± 0.064 | 1.1 ± 0.061 | 1.38 ± 0.14 | 1.48 ± 0.31 | 0.956 (active) |
| COc1ccc(CCNC(=O)NCc2nnc3n2CCC(C(F)(F)F)C3)cc1 (centres undefined) | 0.951 ± 0.067 | 1.02 ± 0.088 | 0.947 ± 0.072 | 1.05 ± 0.072 | 1.17 ± 0.07 | 1.12 ± 0.23 | 1.01 (active) |
| CC(=O)Nc1ccc(C(=O)Nc2ccccc2)c(NC(C)=O)c1 | 1.11 ± 0.088 | 0.852 ± 0.14 | 1.09 ± 0.051 | 0.726 ± 0.035 | 0.875 ± 0.087 | 0.747 ± 0.071 | 0.997 (active) |
| CC(=O)Oc1cc2c(s1)CCN(C(C(=O)C1CC1)c1ccccc1F)C2.Cl (centres undefined) | 0.767 ± 0.1 | 0.727 ± 0.11 | 0.77 ± 0.043 | 0.779 ± 0.073 | 1.01 ± 0.088 | 0.998 ± 0.12 | 0.983 (active) |
| Nc1nc2c(ncn2C2CC(O)C(CO)O2)c(=O)[nH]1 (centres undefined) | 0.96 ± 0.089 | 0.787 ± 0.059 | 0.93 ± 0.089 | 1.02 ± 0.043 | 1.26 ± 0.2 | 1.36 ± 0.28 | 1.02 (active) |
| O=C(NCCN1CCN(c2ccc(F)cc2)CC1)c1ccno1 | 1.04 ± 0.1 | 0.965 ± 0.077 | 0.991 ± 0.026 | 0.982 ± 0.059 | 0.968 ± 0.072 | 0.929 ± 0.14 | 0.999 (active) |
| CN(C)[C@@H]1C(O)=C(C(N)=O)C(=O)[C@@]2(O)C(O)=C3C(=O)c4c(O)ccc(Cl)c4[C@@H](O)[C@H]3C[C@@H]12.Cl | 1.29 ± 0.098 | 0.965 ± 0.055 | 1.17 ± 0.038 | 0.728 ± 0.048 | 0.971 ± 0.068 | 0.828 ± 0.12 | 0.984 (active) |
| CC#CC(=O)N1CCC[C@H]1c1nc(-c2ccc(C(=O)Nc3ccccn3)cc2)c2c(N)nccn12 | 0.946 ± 0.24 | 1.03 ± 0.077 | 0.876 ± 0.068 | 0.575 ± 0.019 | 1.02 ± 0.11 | 1.03 ± 0.15 | 0.736 (active) |
| CCNC1(C(N)=O)CCN(c2ncnc3c2nc(-c2ccccc2Cl)n3-c2ccc(Cl)cc2)CC1.Cl | 1.24 ± 0.11 | 0.479 ± 0.038 | 0.674 ± 0.036 | 0.19 ± 0.0086 | 0.464 ± 0.13 | 0.484 ± 0.12 | 0.688 (inactive) |
| Nc1ccn([C@@H]2O[C@H](CO)[C@@H](O)[C@@H]2O)c(=O)n1 | 1.36 ± 0.27 | 1.38 ± 0.13 | 1.38 ± 0.19 | 0.687 ± 0.025 | 1.08 ± 0.16 | 1.14 ± 0.12 | 0.35 (inactive) |
| CSc1nnc2c(n1)[nH]c1c(C)cccc12 | 1.01 ± 0.082 | 0.931 ± 0.096 | 0.904 ± 0.098 | 0.989 ± 0.066 | 1.31 ± 0.25 | 1.42 ± 0.33 | 1.02 (active) |
| Cc1ccc(N2C(=O)CC(Nc3ccc(N4CCOCC4)cc3)C2=O)cc1 (centres undefined) | 1.04 ± 0.11 | 1.09 ± 0.09 | 0.823 ± 0.057 | 0.641 ± 0.016 | 1.2 ± 0.16 | 0.908 ± 0.11 | 1.01 (active) |
| CCCCC1=NC2(CCCC2)C(=O)N1Cc1ccc(-c2ccccc2-c2nn[nH]n2)cc1 | 1.05 ± 0.079 | 0.951 ± 0.08 | 0.978 ± 0.026 | 0.948 ± 0.052 | 1.01 ± 0.15 | 0.945 ± 0.18 | 1 (active) |
| O=C(Nc1cccc(Cl)c1Cl)c1cc2nc(-c3ccco3)cc(C(F)(F)F)n2n1 | 0.9 ± 0.054 | 1.01 ± 0.08 | 0.918 ± 0.055 | 0.864 ± 0.029 | 1.25 ± 0.082 | 1.21 ± 0.16 | 1 (active) |
| O=c1oc2c(O)c(O)cc3c(=O)oc4c(O)c(O)cc1c4c23 | 1.05 ± 0.32 | 0.944 ± 0.051 | 0.963 ± 0.1 | 0.85 ± 0.055 | 1.11 ± 0.12 | 1.1 ± 0.22 | 0.997 (active) |
| O=C(Nc1cccc(C(F)(F)F)c1)Nc1cnn(CC2COc3ccccc3O2)c1 (centres undefined) | 0.717 ± 0.05 | 0.934 ± 0.078 | 1.1 ± 0.059 | 0.913 ± 0.051 | 1.08 ± 0.12 | 1.78 ± 0.45 | 0.841 (active) |
